# Results reported in PubChem BioAssay.
# Calls of active or inactive are those of the source.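 How the source made its calls, unless noted: active means NADPH fluorescence slope more negative than the mean of all samples by about 3 SD, 99.7% confidence; inactive means the rest.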
# Legend:
# [1] = inhibitors of TNFa-induced NFkB p65 translocation, primary screen, imaging, HUVEC, MLSMR starter and 10KST1 sets (AID 438;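 active means inhibition above 20% together with a positive visual image hit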;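 further: compound added about 3h40 before a 20 min TNFalpha stimulation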;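 on inhibition: signal is the nuclear over cytoplasmic p65 intensity ratio per well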); conditions: HUVEC TNFa-induced p65 nuclear translocation; cell count: measured here: nuclei count (cytotoxicity indicator), at 2.08 µM; inhibition: at 2 µM, stronger effect = higher value, 0% TNFa-plus-vehicle, 100% no-TNFa wells
# [2] = reduction of polyQ htt aggregates in cells – imaging, exon1htt(103Q)mCFP cells, high-content imaging, primary screen (AID 483;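 active means visual image review flags a hit and inhibition of aggregation exceeds 20%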;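 further: compound exposure lasted 3 days before fixation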;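 on nuclei count: percent of the per-plate median nuclei count of sample wells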); conditions: exon1htt(103Q)mCFP cell line, aggregate imaging, at 2 µM; inhibition of aggregation: stronger effect = higher value; nuclei count: measured here: cell count, toxicity
# [3] = endothelial E-selectin expression blockers – imaging, HUVEC, immunofluorescence, MLSMR starter and 10KST1 sets, primary screen (AID 487;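 active means visually confirmed hit in the image check and inhibition above 20%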;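 on inhibition: signal is fraction of cell area covered by stained E-selectin grains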;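 on nuclei count: 100% = median nuclei count of all wells on the same plate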); conditions: HUVEC TNFalpha-induced E-selectin immunofluorescence imaging, at 2 µM; inhibition: stronger effect = higher value; nuclei count: measured here: cell number, toxicity
# [4] = Primary imaging screen for DUSP6 inhibitors that restore phospho-Erk in transfected HeLa cells, chemical complementation (AID 609;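 active means compounds giving at least 50% inhibition in the cell-based MKP-3 phosphatase rescue imaging test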;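 on inhibition: phospho-Erk level distribution per well compared with pooled transfected vehicle control wells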); conditions: HeLa MKP-3 transfected, phospho-Erk imaging KS statistic, at 10 µM, cells stimulated with TPA for 15 min
# [5] = target: Dual specificity protein phosphatase 6 (Homo sapiens) (UniProt Q16828); assay: as above; conditions: HeLa MKP-3 transfected, phospho-Erk imaging KS statistic; at 10 µM; stronger effect = higher value; cells stimulated with TPA for 15 min
# Chain of Dual specificity protein phosphatase 6 (Homo sapiens) (Q16828 whole entry, looked up): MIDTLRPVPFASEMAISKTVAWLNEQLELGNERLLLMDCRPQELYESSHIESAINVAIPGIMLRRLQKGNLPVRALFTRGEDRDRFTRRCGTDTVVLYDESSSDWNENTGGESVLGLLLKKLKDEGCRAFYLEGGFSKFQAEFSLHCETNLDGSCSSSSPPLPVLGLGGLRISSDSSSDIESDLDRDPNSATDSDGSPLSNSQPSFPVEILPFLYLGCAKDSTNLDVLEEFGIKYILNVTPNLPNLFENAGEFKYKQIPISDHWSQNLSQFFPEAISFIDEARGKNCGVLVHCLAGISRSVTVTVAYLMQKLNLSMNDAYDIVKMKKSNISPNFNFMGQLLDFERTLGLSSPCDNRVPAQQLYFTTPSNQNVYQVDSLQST
# [6] = target: Voltage-gated potassium channel subunit beta-2 (Rattus norvegicus) (UniProt P62483); assay: inhibitors of rat Kvbeta2 reductase activity – biochemical, NADPH fluorescence, primary screen (AID 622;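 active means fluorescence slope higher than the sample average by over 3 SD, cut at about -0.22 in these data, passing the limit was not always enough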;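 further: slope of raw intensity against log time taken from 70 to 1610 s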); conditions: recombinant KvBeta, 4-cyanobenzaldehyde reduction, at 10 µM, stronger effect = higher value
# Chain of Voltage-gated potassium channel subunit beta-2 (Rattus norvegicus) (P62483 whole entry, looked up): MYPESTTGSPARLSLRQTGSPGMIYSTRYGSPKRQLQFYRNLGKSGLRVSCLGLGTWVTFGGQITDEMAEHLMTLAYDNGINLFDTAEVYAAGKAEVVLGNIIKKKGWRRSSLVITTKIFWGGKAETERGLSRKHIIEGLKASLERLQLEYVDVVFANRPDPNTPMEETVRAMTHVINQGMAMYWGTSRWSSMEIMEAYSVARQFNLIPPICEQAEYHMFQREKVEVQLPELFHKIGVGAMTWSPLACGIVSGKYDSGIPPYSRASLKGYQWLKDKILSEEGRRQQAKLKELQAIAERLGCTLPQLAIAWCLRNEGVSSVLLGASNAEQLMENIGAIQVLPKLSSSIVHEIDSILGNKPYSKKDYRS
# [7] = target: Voltage-gated potassium channel subunit beta-2 (Rattus norvegicus) (UniProt P62483); assay: enhancers of rat Kvbeta2 NADPH turnover – biochemical, NADPH fluorescence, primary screen (AID 623); conditions: Recombinant KvBeta, NADPH fluorescence decrease slope, 10 min; at 10 µM; stronger effect = lower value;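 further: fluorescence intensity change per second fitted from 20 to 320 s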
# [8] = target: Alpha-2C adrenergic receptor (Homo sapiens) (UniProt P18825); assay: compounds altering alpha2C-coupled GIRK flux – cell-based, HEK293 alpha2C/GIRK1/2, thallium flux, primary screen (AID 624;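 active means fluorescence slope after compound addition differing from the mean of all screened samples at 99.7% confidence, in either direction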;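 further: slope of fluorescence ratio to pre-addition baseline per second over 15 to 24 s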); conditions: thallium flux BTC fluorescence, at 10 µM, actives lie on both sides
# Chain of Alpha-2C adrenergic receptor (Homo sapiens) (P18825 whole entry, looked up): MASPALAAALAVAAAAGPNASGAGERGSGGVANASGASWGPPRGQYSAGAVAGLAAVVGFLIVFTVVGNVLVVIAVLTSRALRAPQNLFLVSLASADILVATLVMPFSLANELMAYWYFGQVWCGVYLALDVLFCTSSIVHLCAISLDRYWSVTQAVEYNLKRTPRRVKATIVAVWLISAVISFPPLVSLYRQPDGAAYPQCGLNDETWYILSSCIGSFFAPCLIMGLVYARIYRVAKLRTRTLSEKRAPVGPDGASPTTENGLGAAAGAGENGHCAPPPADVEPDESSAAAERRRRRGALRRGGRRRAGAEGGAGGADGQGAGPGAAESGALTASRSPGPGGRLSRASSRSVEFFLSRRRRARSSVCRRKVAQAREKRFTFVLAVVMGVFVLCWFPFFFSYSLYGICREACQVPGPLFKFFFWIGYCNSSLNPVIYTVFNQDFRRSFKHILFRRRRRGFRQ
# [9] = target: Muscarinic acetylcholine receptor M4 (Homo sapiens) (UniProt P08173); assay: M4-linked GIRK flux change, two-sided – cell-based, HEK293 M4/GIRK, thallium flux, BTC-AM, M4 allosteric agonist project, primary screen (AID 625;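 active means fluorescence slope after compound addition differing from the mean of all tested samples at 99.7% confidence, mostly higher but some lower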;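 further: thallium influx through GIRK channels coupled to M4 in HEK293 cells with BTC-AM dye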); conditions: at 10 µM, actives lie on both sides
# Chain of Muscarinic acetylcholine receptor M4 (Homo sapiens) (P08173 whole entry, looked up): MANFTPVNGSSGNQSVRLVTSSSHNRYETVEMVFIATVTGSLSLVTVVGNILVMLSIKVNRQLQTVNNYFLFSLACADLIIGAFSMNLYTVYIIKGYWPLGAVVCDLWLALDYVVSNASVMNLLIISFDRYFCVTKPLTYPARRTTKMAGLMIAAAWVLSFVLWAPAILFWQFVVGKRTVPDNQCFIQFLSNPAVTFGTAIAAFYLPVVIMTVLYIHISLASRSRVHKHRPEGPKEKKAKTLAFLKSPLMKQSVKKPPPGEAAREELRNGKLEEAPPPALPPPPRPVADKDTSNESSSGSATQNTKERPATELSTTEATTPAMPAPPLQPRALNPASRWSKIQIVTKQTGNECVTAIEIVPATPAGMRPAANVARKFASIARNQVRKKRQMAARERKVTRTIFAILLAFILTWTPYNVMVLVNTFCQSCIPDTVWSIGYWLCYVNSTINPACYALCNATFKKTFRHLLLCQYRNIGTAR
# [10] = inhibitors of larval lipid processing in zebrafish, primary screen, whole organism, PED6 fluorescence, gall bladder and intestine (AID 686;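 active means a full or partial loss of lipid-probe fluorescence in the fish gall bladder, intestine or both, judged by eye; inactive means no fluorescence loss, or compound toxic to the fish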;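 further: larvae 5 to 7 days old with five fish per well; signal comes from phospholipase A2 cleavage of quenched PED6 carried via bile; overnight exposure to compound and PED6 before scoring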); conditions: Zebrafish larvae PED6 lipid processing, fluorescence scoring; screened at 20 µM (by protocol)
# [11] = loss of swimming-algae plug formation – whole organism, Chlamydomonas reinhardtii, WT vs cilia-less mutant, absorbance, 96-well, primary screen (AID 463189;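 active means inhibition at or above 50% relative to wild type and mutant plate controls; inactive means inhibition below 50%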;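 further: 0% = wild type cc124 cells in DMSO and 100% = ciliumless bld1 mutant cells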); conditions: Chlamydomonas reinhardtii gravitaxis, OD600 absorbance, 2 days; at 10 µM; stronger effect = higher value
# [12] = blockers of RIG-like receptor reporter activation – cell-based, Sendai virus stimulus, luciferase, 10K MLSCN set, TLR/RLR signaling modifier project, primary screen (AID 602276;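 active means inhibition at or above 50% at 10 µM; inactive means inhibition below 50%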;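 further: firefly luciferase from ISG56 promoter only with Renilla not read in this screen; 0% = Sendai virus plus DMSO and 100% = medium plus DMSO without virus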); conditions: HEK293 RL24 IRF3 luciferase reporter, at 10 µM, stronger effect = higher value
# [13] = TLR3 IRF3 reporter activation blockers – cell-based, poly I:C stimulus, luciferase, 10K MLSCN set, primary screen (AID 602277;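 active means inhibition of the reporter signal at or above 50%; inactive means inhibition below 50%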); conditions: HEK293-TLR3 RL24 IRF3 luciferase reporter, at 10 µM, stronger effect = higher value
# [14] = measured here: cell density z-score
# [15] = measured here: nuclear c-Myc green intensity z-score
# [16] = measured here: nuclear pErk red intensity z-score, stronger effect = higher value
SMILES,cell count [1],inhibition [1],inhibition of aggregation [2],nuclei count [2] [%],inhibition [3],nuclei count [3] [%],"z-score [4, 14]","z-score [4, 15]","z-score [4, 16]",inhibition [5],fluorescence slope [6],NADPH fluorescence slope [7],slope [8],fluorescence slope [9],outcome [10],inhibition [11],inhibition [12],inhibition [13]
COc1ccc(/C(O)=C2/C(=O)C(=O)N(CCN(C)C)C2c2ccccn2)cc1OC (stereo not given),485,-2% (inactive),-10.2% (inactive),100,-108% (inactive),103,-0.696,-0.268,-0.24,2.71% (inactive),-0.47 (inactive),-8.1e-05 (inactive),0.00777 (inactive),0.00535 (inactive),inactive,-0.28% (inactive),-0.634% (inactive),5.99% (inactive)
CCOC(=O)C1CCN(C(C)=C2C(=O)c3ccccc3C2=O)CC1,476,-0.3% (inactive),-15.9% (inactive),104,-21.4% (inactive),95.3,-0.165,0.853,0.114,7.73% (inactive),-0.418 (inactive),-3.2e-05 (inactive),0.00587 (inactive),0.0035 (inactive),inactive,25.7% (inactive),6.04% (inactive),16.6% (inactive)
COc1ccc(C2/C(=C(/O)c3cnn(-c4ccccc4)c3C)C(=O)C(=O)N2CCN(C)C)cc1OC (stereo not given),517,-9.1% (inactive),16% (inactive),72.6,-17.7% (inactive),125,-1.21,1.21,1.2,-6.86% (inactive),-0.428 (inactive),-0.000117 (inactive),0.00586 (inactive),0.00527 (inactive),inactive,-4.78% (inactive),2.76% (inactive),15.6% (inactive)
CCCC1Cc2c(sc3ncnc(N)c23)CO1 (stereo not given),492,-5.3% (inactive),-8% (inactive),80.5,-49.3% (inactive),139,-0.574,-0.569,0.241,-1.98% (inactive),-0.411 (inactive),-4.2e-05 (inactive),0.00633 (inactive),0.00429 (inactive),inactive,1.24% (inactive),-2.55% (inactive),5.36% (inactive)
CCN(CC)CCCN1C(=O)C(=O)/C(=C(/O)c2ccccc2)C1c1ccccn1 (stereo not given),528,-5.4% (inactive),5.1% (inactive),104,-45% (inactive),121,0.55,-1.39,-0.0355,7.7% (inactive),-0.473 (inactive),-3.7e-05 (inactive),0.00741 (inactive),0.00518 (inactive),inactive,8.25% (inactive),2.69% (inactive),1.93% (inactive)
Cn1c(=O)c2c(nc(NCc3ccc4c(c3)OCO4)n2Cc2ccccc2F)n(C)c1=O,651,-4.2% (inactive),37.8% (active),50.9,-161% (inactive),126,-0.011,-1.47,0.345,1.9e-07% (inactive),-0.45 (inactive),-0.000288 (inactive),0.00635 (inactive),0.00703 (inactive),inactive,38.3% (inactive),-2.97% (inactive),10.4% (inactive)
COC(=O)c1ccccc1NC(=O)CSc1nnc(-c2ccncc2)o1,372,-9.3% (inactive),3.1% (inactive),99.2,-75.9% (inactive),128,0.433,-0.668,-1.26,3.42% (inactive),-0.471 (inactive),-4.2e-05 (inactive),0.00552 (inactive),0.00541 (inactive),inactive,4.81% (inactive),5.8% (inactive),19.8% (inactive)
CC1(C)Cc2c(c(-c3ccccc3)nc(N3CCCC3)c2C(N)=O)CO1,496,-6% (inactive),15.7% (inactive),102,-130% (inactive),142,-1.1,1.34,-0.38,-6.59% (inactive),-0.473 (inactive),-0.000128 (inactive),0.0059 (inactive),0.00451 (inactive),inactive; toxic,-0.193% (inactive),16.5% (inactive),21.4% (inactive)
COCCNC(=O)c1c(N)n(CCC2=CCCCC2)c2nc3ccccc3nc12,661,-11.4% (inactive),-0.5% (inactive),101,-22.2% (inactive),149,1.39,-1.83,-0.195,20.2% (inactive),-0.0792 (inactive),-5.5e-06 (inactive),0.00496 (inactive),0.00724 (inactive),inactive,25.3% (inactive),6.4% (inactive),8.21% (inactive)
CC(=O)Nc1ccc(Oc2ccc3nc(C)[nH]c3c2)cc1,566,-6.8% (inactive),13% (inactive),95.6,-129% (inactive),133,-0.271,-0.885,-1.67,13.7% (inactive),-0.504 (inactive),-3.4e-05 (inactive),0.00532 (inactive),0.00521 (inactive),inactive,5.53% (inactive),-8.22% (inactive),-0.929% (inactive)
O=C1C2CC=C(Cl)CC2C(=O)N1CNc1ccccn1 (stereo not given),549,-1.9% (inactive),21.8% (inactive),86.4,-24.7% (inactive),118,-0.409,1.18,-0.807,1.98% (inactive),-0.446 (inactive),-1.4e-05 (inactive),0.00475 (inactive),0.00609 (inactive),inactive,-11.9% (inactive),11.3% (inactive),18.2% (inactive)
Cc1cc(/C=N\O)c(C)n1-c1ccncc1,547,-1.1% (inactive),7.2% (inactive),92.6,-50.3% (inactive),120,-0.413,0.337,0.578,9.82% (inactive),-0.47 (inactive),-0.000127 (inactive),0.00523 (inactive),0.00493 (inactive),inactive,19.4% (inactive),20.1% (inactive),25.1% (inactive)
C/C(=N\O)C(=O)NCCCNCCCN(C)C,609,-2.7% (inactive),-14.3% (inactive),109,-42% (inactive),115,-1.26,0.664,-0.264,-3.95% (inactive),-0.495 (inactive),-5.8e-05 (inactive),0.0053 (inactive),0.00686 (inactive),inactive,-5.12% (inactive),15.3% (inactive),20.9% (inactive)
CCOc1ccc(S(=O)(=O)N(C)C)cc1-c1nc2c(C(C)(C)C)nn(C)c2c(=O)[nH]1,411,20.9% (active),-22.3% (inactive),107,27.5% (inactive),115,1.1,0.134,-1.43,17.3% (inactive),-0.477 (inactive),-0.000115 (inactive),0.00418 (inactive),0.00621 (inactive),inactive,19.7% (inactive),-1.7% (inactive),-7.19% (inactive)
N#CC1=C(N)OC2=C(C(=O)CCC2)C1CCc1ccccc1 (stereo not given),620,2.3% (inactive),21% (inactive),110,-94.4% (inactive),110,1.04,-0.525,-0.374,2.92% (inactive),-0.527 (inactive),-1.3e-05 (inactive),0.00639 (inactive),0.00745 (inactive),inactive,33.2% (inactive),7.7% (inactive),15.7% (inactive)
Cc1ccc(S(=O)(=O)N2CCN(c3nc(C(C)C)c4c(c3C#N)CC(C)(C)OC4)CC2)cc1,604,-7.5% (inactive),-19.5% (inactive),102,-19.5% (inactive),120,0.934,0.596,-1.08,5.35% (inactive),-0.441 (inactive),-8.5e-05 (inactive),0.00654 (inactive),0.00645 (inactive),inactive; toxic,-7.57% (inactive),-1.31% (inactive),44.4% (inactive)
CNC(=O)CC(C(=O)O)c1ccc(OC(C)C)cc1 (stereo not given),649,-0.5% (inactive),26.1% (inactive),89.4,21.1% (inactive),125,-0.892,0.826,1.07,-2.09% (inactive),-0.454 (inactive),-4e-05 (inactive),0.00593 (inactive),0.00492 (inactive),inactive,2.81% (inactive),12.9% (inactive),19.4% (inactive)
Cc1ccc(NC(=O)CSC2=C(C#N)C(c3ccc4c(c3)OCO4)CC(=O)N2)cc1C (stereo not given),636,1.6% (inactive),-10.3% (inactive),122,-11.7% (inactive),122,0.402,0.339,-0.3,6.51% (inactive),-0.486 (inactive),-2.7e-05 (inactive),0.00695 (inactive),0.00748 (inactive),inactive,25.6% (inactive),-18.5% (inactive),-9.47% (inactive)
CC(=O)Nc1ccc(-c2cc3ccccc3o2)cc1,572,-3.8% (inactive),-5.2% (inactive),112,11% (inactive),138,-0.412,2.18,0.0674,-0.233% (inactive),-0.468 (inactive),-0.00011 (inactive),0.00496 (inactive),0.00556 (inactive),inactive,17.4% (inactive),-24.7% (inactive),-112% (inactive)
CCN(CC)CCCN1C(=O)C(=O)/C(=C(/O)c2ccc(C)cc2)C1c1ccccn1 (stereo not given),546,-2.6% (inactive),21% (inactive),134,-85.1% (inactive),144,0.34,-0.315,-0.132,-2.29% (inactive),-0.45 (inactive),-3.6e-05 (inactive),0.0052 (inactive),0.00497 (inactive),inactive,-0.742% (inactive),-25.3% (inactive),-18.7% (inactive)
